In PubChem BioAssay (NCATS):
Records with an inconclusive call do not appear. The source made the active and inactive calls. Unless noted, the call rests on the fitted dose curve; in most records, active means well fitted curve in either direction with a large enough effect (not every such curve was filed as active); inconclusive means small, poorly fitted or top-dose-only effect, or another doubt; inactive means flat fitted curve, though single readings scatter.

Assays:
[1] = target: Lysosomal acid glucosylceramidase (Homo sapiens) (UniProt P04062); assay: Glucocerebrosidase-p2 (AID 348; in the data active means potency below about 10 µM; further: potency means the concentration at half of the fitted maximal effect); conditions: purified GBA, blue fluorogenic substrate, 40 min
Chain of Lysosomal acid glucosylceramidase (Homo sapiens) (P04062 whole entry, looked up): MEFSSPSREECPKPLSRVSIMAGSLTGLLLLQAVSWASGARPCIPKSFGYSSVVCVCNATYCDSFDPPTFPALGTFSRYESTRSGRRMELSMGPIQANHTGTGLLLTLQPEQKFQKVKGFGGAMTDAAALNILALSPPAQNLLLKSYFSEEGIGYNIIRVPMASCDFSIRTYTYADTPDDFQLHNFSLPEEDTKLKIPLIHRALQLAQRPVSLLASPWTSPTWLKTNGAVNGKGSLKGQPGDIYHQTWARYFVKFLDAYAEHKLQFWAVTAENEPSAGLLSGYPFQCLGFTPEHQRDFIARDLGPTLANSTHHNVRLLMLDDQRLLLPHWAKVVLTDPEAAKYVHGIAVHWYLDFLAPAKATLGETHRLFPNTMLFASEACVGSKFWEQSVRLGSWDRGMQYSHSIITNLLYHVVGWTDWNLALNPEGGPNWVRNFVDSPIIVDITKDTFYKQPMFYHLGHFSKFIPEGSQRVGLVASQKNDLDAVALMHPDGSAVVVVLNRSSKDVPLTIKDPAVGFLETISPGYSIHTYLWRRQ
Summary of the method: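 Compounds titrated from 0.6 nM upwards against 0.2 nM enzyme in pH 5.9 citric acid/KH2PO4, taurocholate, tween-20; blue fluorogenic substrate 80 uM, 40 min room temperature, stopped and read Ex 365/Em 440 for AC50.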

[2] = AP1 Signaling Pathway (AID 357); conditions: ME-180 AP-1-bla reporter, EGF-induced, beta-lactamase ratio, 5 h; at 7.69 µM (top of the series) unless noted; further: on the % scale 0 is the no-effect control and ±100 the full control effect
Summary of the method: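 ME-180 cells with beta-lactamase reporter under AP-1 response element, stimulated with EC50 EGF; compounds tested in titration series, 5 h at 37 °C. CCF4 substrate added 2.5 h at room temperature; 460/530 nm emission ratio gave %activity and AC50.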

[3] = Stat Signaling Pathway (AID 446); conditions: ME-180 SIE beta-lactamase reporter, IL-6 stimulated, 5 h; at 7.69 µM (top of the series) unless noted;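 further: ME-180 cervical cancer cells given 40 pM IL-6 alongside compound; SIE-controlled beta-lactamase reporter measured as 460/530 nm FRET emission ratio; on the % scale 0 is the no-effect control and ±100 the full control effect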
Summary of the method: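 ME-180 SIE-bla cells; overnight plating; cpd + IL-6 40 pM, 5 h, 37 C; LiveBLAzer 2.5 h RT; 460/530 nm emission ratio. Normalized to 300 pM IL-6 and 125 nM JAK inhibitor controls.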

[4] = target: Glucocorticoid receptor (Homo sapiens) (UniProt P04150); assay: GR-EFC Redistribution (AID 451; calls by dose curve; further: potency means the concentration at half of the fitted maximal effect); conditions: CHO-K1 GR-EFC translocation, beta-gal luminescence, 2 h
Chain of Glucocorticoid receptor (Homo sapiens) (P04150 whole entry, looked up, the tested form may be a part): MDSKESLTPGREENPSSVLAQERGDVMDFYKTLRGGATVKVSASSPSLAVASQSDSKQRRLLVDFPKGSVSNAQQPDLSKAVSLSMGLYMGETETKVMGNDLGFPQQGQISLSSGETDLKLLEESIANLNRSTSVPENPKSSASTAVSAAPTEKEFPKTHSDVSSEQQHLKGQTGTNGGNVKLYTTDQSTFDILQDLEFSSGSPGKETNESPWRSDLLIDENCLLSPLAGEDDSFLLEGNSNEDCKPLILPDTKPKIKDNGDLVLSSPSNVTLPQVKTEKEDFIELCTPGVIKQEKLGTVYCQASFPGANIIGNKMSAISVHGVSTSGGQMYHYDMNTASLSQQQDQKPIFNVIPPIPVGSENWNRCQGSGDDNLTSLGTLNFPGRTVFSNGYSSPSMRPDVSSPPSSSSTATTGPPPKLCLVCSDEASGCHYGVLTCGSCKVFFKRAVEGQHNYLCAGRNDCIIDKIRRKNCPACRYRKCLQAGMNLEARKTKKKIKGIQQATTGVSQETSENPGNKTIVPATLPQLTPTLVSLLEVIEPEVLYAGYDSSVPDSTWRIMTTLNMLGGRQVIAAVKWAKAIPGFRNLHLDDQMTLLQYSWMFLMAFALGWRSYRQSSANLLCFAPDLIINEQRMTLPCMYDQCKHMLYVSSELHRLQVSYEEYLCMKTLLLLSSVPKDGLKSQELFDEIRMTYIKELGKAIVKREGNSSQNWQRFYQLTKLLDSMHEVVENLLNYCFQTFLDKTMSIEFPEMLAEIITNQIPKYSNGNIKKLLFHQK
Summary of the method: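 CHO-K1 cells expressing nuclear EA and GR-ED fragments of b-gal; compounds titrated up to 46 uM final, 2 h at 37 C. GR nuclear translocation read as complemented b-gal luminescence after 1 h RT detection.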

[5] = target: Mitogen-activated protein kinase 10 (Mus musculus) (UniProt Q61831); assay: JNK3 AlphaScreen Assay (AID 530); conditions: JNK3 lysate, c-Jun phosphorylation; series mostly up to 57.1 µM;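 further: kinase came from lysate of stimulated human HepG2 cells; signal reports phosphorylation of biotinylated GST-cJun 1-79 at Ser73 with 10 µM ATP; on the % scale 0 is the no-effect control and ±100 the full control effect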
Summary of the method: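 Pre-activated (IL-1β/TNFα) JNK3 in HepG2 lysates phosphorylates biotin-GST-cJun(1-79), 10 uM ATP; anti-phospho-cJun(Ser73) AlphaScreen read at room temperature, pH 7.6 Tris buffer. Compounds pre-incubated 15 min as titrations.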

[6] = target: 3',5'-cyclic-AMP phosphodiesterase 4B (Homo sapiens) (UniProt Q07343); assay: qHTS Assay for Inhibitors of PDE-IV (AID 607; active means well fitted activation curve with a large enough effect in the main read-out, with a control signal flat, not every such curve was filed as active; further: % of control where 0% means no effect); conditions: HEK293 ACTOne CNG channel cells, membrane potential fluorescence; series mostly up to 22.9 µM
Chain of 3',5'-cyclic-AMP phosphodiesterase 4B (Homo sapiens) (Q07343 whole entry, looked up): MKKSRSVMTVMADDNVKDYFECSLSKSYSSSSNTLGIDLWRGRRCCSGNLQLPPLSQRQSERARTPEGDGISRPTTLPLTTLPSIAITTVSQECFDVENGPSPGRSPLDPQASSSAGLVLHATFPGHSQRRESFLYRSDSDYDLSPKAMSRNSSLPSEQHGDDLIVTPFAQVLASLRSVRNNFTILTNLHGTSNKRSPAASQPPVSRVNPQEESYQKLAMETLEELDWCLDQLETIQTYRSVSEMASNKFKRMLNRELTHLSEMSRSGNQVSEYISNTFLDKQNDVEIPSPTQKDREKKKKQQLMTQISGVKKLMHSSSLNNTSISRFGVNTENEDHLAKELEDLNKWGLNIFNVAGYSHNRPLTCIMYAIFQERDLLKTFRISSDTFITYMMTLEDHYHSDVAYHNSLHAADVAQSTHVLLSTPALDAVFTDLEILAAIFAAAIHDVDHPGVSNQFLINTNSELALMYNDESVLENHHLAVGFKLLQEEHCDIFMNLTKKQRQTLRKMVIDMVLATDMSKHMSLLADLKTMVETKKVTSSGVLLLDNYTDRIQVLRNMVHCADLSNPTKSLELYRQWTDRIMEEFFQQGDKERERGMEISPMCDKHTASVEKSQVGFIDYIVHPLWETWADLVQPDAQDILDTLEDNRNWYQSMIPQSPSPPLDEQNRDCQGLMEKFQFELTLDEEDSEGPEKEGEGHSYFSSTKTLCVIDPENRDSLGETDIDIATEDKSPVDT
Summary of the method: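 ACTOne HEK293 cells carry a modified cAMP-gated CNG channel and express endogenous PDE4; plated 1000 cells/well, compounds up to 22.9 uM final. Membrane-potential dye fluorescence (ex 535/em 590) was read; parental cells received 10 uM forskolin + 100 uM RO 20-1724.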

[7] = target: Cytochrome P450 2D6 (Homo sapiens) (UniProt P10635); assay: qHTS Assay for Inhibitors and Substrates of Cytochrome P450 2D6 (AID 891; active means well fitted curve in the direction sought with a large enough effect; an effect the other way counts as inactive or inconclusive; further: potency means the concentration at half of the fitted maximal effect; nearly all actives have a fitted effect of over 60% in size); conditions: recombinant CYP2D6, luciferin-ME EGE luminescence; series mostly up to 57.1 µM
Chain of Cytochrome P450 2D6 (Homo sapiens) (P10635 whole entry, looked up): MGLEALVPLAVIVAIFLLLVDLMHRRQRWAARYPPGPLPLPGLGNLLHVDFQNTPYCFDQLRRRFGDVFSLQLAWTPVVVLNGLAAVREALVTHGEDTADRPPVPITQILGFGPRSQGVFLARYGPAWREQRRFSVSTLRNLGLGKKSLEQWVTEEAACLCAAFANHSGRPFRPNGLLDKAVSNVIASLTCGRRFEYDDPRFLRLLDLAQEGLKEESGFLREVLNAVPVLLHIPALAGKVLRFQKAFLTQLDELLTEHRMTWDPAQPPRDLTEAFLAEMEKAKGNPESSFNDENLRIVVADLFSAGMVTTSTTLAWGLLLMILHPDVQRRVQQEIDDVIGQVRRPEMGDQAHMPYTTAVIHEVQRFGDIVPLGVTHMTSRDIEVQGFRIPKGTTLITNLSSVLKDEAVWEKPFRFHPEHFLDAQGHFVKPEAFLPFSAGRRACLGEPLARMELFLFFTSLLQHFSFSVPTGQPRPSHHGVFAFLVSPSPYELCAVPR
Summary of the method: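 Human CYP2D6 (5 nM) with 30 uM Luciferin-ME EGE (at Km) in 100 mM KPO4, compound preincubated 10 min, then NADPH regeneration system for 60 min at room temperature. Luciferin read by luminescence; normalized to 1.43 uM quinidine.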

[8] = qHTS Assay for Lipid Storage Modulators (AID 1519; calls by dose curve); conditions: Drosophila S3 cells, BODIPY lipid droplet/cell ratio, laser cytometry, cells loaded with oleic acid; for activity change, negative = inhibition: at 57.5 µM (top of the series)
Summary of the method: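 Cells seeded at 5,000 per well were treated with compounds over a concentration series and loaded with oleic acid (400 uM, as added). Lipid droplet fluorescence (488 nm excitation, 500-530 nm channel) was read by laser-scanning cytometry and normalized to 20 uM Triacsin C.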

[9] = Primary qHTS for small molecule stabilizers of the endoplasmic reticulum resident proteome: Secreted ER Calcium Modulated Protein (SERCaMP) assay (AID 1508630; active means well fitted curve in the direction sought with a large enough effect; an effect the other way counts as inactive or inconclusive; further: on the % scale 0 is the no-effect control and ±100 the full control effect); conditions: SH-SY5Y GLuc-SERCaMP (Gaussia luciferase released on ER calcium loss) secretion, thapsigargin, luminescence; series mostly up to 38.4 µM
Summary of the method: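 GLuc-SERCaMP-expressing SH-SY5Y cells, pretreated 16 h with compound, are challenged with thapsigargin to empty ER calcium stores; after 4 h, coelenterazine is added directly to the medium and luminescence is imaged.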

[10] = target: Cytochrome P450 1A2 (Homo sapiens) (UniProt P05177); assay: p450-cyp1a2 (AID 410; calls by dose curve; further: potency means the concentration at half of the fitted maximal effect); conditions: recombinant CYP1A2, luciferin-ME demethylation, luminescence; series mostly up to 57 µM
Chain of Cytochrome P450 1A2 (Homo sapiens) (P05177 whole entry, looked up): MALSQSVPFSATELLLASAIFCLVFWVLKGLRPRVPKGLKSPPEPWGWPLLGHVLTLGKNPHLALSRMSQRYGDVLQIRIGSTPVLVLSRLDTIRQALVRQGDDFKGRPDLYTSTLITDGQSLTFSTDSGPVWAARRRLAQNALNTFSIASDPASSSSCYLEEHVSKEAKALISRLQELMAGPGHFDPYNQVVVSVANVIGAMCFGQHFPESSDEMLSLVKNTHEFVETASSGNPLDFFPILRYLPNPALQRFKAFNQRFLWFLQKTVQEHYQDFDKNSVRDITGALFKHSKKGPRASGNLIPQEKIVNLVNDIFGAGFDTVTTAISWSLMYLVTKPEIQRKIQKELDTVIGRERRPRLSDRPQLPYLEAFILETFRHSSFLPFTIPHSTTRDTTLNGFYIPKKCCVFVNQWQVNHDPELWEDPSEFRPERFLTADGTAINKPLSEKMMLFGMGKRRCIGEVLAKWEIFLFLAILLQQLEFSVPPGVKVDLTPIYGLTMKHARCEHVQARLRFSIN
Summary of the method: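 Luminescent readout of luciferin formed from Luciferin-ME by human CYP1A2; data normalized against complete inhibition by 57 uM furafylline. Enzyme 20nM, substrate 100uM at Km, 100mM KPO4 buffer, 60 min reaction at room temperature.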

[11] = NFAT Signaling Pathway (AID 444); conditions: Jurkat NFAT-bla M1, carbachol, beta-lactamase ratio, 5 h; at 7.69 µM (top of the series) unless noted
Summary of the method: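 Jurkat cells with NFAT-driven β-lactamase reporter and co-expressed M1 receptor, stimulated with carbachol (final 1 uM, ~EC50), compound titration, 5 h at 37 °C. CCF4 loaded 1 h at RT; 460/530 nm ratio gave %activity and AC50.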

[12] = target: Glucocorticoid receptor (Homo sapiens) (UniProt P04150); assay: GR-GFP Redistribution (AID 450;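 active means compounds whose dose series gives a full or clear partial fitted curve of increased nuclear translocation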; further: potency means the concentration at half of the fitted maximal effect); conditions: U2OS GR-GFP nuclear translocation, laser cytometry, 2 h
[13] = target: Cytochrome P450 3A4 (Homo sapiens) (UniProt P08684); assay: qHTS Assay for Activators of Cytochrome P450 3A4 (AID 885; active means well fitted curve in the direction sought with a large enough effect; an effect the other way counts as inactive or inconclusive; further: nearly all actives have a fitted effect of over 65% in size); conditions: recombinant CYP3A4, Luciferin-PPXE luminescence, 60 min; series mostly up to 57.1 µM
Chain of Cytochrome P450 3A4 (Homo sapiens) (P08684 whole entry, looked up): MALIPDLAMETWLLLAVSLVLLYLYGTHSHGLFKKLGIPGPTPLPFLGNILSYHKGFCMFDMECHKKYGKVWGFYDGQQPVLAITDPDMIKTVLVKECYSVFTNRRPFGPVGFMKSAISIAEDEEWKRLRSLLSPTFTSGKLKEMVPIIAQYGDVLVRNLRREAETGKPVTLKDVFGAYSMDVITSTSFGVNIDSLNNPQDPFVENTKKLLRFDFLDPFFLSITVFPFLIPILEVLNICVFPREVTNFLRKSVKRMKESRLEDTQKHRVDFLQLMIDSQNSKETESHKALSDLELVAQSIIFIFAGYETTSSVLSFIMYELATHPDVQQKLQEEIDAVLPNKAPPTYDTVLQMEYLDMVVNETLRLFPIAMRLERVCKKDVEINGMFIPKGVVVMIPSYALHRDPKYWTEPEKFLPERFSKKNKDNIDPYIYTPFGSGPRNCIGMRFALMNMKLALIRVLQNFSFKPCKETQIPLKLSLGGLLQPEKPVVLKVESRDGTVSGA
Summary of the method: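 20nM CYP3A4 + 25uM Luciferin-PPXE (=KM), 200mM KPO4; cpd 10 min RT; NADPH regen, 60 min RT; stop w/ detection buffer, 20 min; luminescence. Normalized to 57 uM ketoconazole.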

[14] = target: Cytochrome P450 2C19 (Homo sapiens) (UniProt P33261); assay: qHTS Assay for Inhibitors and Substrates of Cytochrome P450 2C19 (AID 899; active means well fitted curve in the direction sought with a large enough effect; an effect the other way counts as inactive or inconclusive; further: potency means the concentration at half of the fitted maximal effect; nearly all actives have a fitted effect of over 60% in size); conditions: recombinant CYP2C19, luciferin-H EGE luminescence; series mostly up to 57.1 µM
Chain of Cytochrome P450 2C19 (Homo sapiens) (P33261 whole entry, looked up): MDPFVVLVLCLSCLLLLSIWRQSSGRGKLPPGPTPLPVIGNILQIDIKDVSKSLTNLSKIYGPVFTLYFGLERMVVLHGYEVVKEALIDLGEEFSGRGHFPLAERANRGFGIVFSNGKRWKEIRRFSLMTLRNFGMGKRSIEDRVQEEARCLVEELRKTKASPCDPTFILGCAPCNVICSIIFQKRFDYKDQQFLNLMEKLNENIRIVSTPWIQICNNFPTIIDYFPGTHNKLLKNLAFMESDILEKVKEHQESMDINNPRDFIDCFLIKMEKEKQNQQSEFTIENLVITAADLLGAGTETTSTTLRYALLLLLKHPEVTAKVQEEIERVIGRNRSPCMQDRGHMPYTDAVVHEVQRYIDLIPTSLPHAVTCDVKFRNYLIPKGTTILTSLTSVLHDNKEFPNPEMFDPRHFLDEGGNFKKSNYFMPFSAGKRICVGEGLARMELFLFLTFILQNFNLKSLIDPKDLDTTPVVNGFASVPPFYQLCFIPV
Summary of the method: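 5 nM human CYP2C19 with 10uM Luciferin-H EGE (at KM) in 50mM KPO4, compound preincubated 10 min at 37C, then NADPH regeneration for 60 min at 37C. Luciferin read by luminescence after detection reagent; normalized to 57uM ketoconazole as full inhibition.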

[15] = Confirmation and Secondary Assay for Modulators of Hemoglobin Beta Chain Splicing at IVS2 654 locus (AID 910; active means well fitted curve in the direction sought with a large enough effect; an effect the other way counts as inactive or inconclusive;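 further: HeLa cells stably carrying EGFP split by mutant beta-globin IVS2-654 intron; % of control where 0% means no effect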); conditions: HeLa EGFP-654 splicing reporter, GFP fluorescence, 48 h; series mostly up to 38.3 µM
Summary of the method: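 HeLa cells stably expressing EGFP interrupted by β-globin IVS2-654 intron, seeded overnight in Opti-MEM/2% FCS, then treated 2 days at 37 °C. Restored splicing read as total peak GFP intensity per well by laser scanning cytometry (488 nm excitation, 500–520 nm emission); 500 nM antisense PNA as control.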

[16] = target: Ubiquitin carboxyl-terminal hydrolase 1 (Homo sapiens) (UniProt O94782); assay: Inhibitors of USP1/UAF1: Pilot qHTS (AID 504865; active means well fitted curve in the direction sought with a large enough effect; an effect the other way counts as inactive or inconclusive;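 further: rhodamine fluorescence freed from ubiquitin-rhodamine substrate followed over time; top concentration of the series differs between compounds; on the % scale 0 is the no-effect control and ±100 the full control effect; nearly all actives have a fitted effect of over 35% in size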); conditions: purified USP1/UAF1, Ub-rhodamine cleavage fluorescence; series mostly up to 54.9 µM
Chain of Ubiquitin carboxyl-terminal hydrolase 1 (Homo sapiens) (O94782 whole entry, looked up): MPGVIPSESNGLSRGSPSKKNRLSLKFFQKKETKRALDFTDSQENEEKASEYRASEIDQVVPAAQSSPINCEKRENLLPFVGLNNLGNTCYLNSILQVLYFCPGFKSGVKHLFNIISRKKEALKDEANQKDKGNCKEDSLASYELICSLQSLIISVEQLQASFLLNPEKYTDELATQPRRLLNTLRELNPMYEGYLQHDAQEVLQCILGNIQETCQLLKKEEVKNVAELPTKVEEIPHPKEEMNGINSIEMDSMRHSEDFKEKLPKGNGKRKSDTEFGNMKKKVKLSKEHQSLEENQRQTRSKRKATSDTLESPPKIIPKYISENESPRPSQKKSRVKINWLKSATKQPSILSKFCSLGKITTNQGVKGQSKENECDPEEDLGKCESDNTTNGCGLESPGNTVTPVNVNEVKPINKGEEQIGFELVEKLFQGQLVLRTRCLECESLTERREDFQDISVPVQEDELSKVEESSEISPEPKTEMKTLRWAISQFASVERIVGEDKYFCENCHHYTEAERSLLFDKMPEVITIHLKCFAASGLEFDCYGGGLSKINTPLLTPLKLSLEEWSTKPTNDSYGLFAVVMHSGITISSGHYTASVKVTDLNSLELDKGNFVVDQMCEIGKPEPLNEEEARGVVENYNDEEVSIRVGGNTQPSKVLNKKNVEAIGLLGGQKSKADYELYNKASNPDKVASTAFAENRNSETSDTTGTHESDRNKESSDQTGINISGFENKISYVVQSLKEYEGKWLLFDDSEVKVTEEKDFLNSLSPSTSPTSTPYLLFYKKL
Summary of the method: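 Deubiquitinase activity followed as kinetic rhodamine fluorescence release from 150 nM Ub-Rho. 1 nM USP1/UAF1 with compound, after 15 min room-temperature preincubation, in HEPES pH 7.8 buffer containing TCEP, EDTA, BSA and Tween-20.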

[17] = measured here: cell count channel max response
[18] = measured here: lipid channel max response

CC(=O)N1CCC2(CCCN(Cc3ccccc3)C2)CC1
-0.297%: max response [8, 17]
3.92%: max response [8, 18]
active: Potency [7] 2.51 µM
inactive: Potency [1] > 11.4 µM | activity change, negative = inhibition [2] -3.56% | activity, negative = inhibition [3] 9.01% | Potency [4] > 46 µM | Potency [5] | Potency [6] | activity change, negative = inhibition [8] 2.49% | outcome [9]

COc1ccccc1CN1CCCC2(CCN(C(C)=O)CC2)C1
7.93%: max response [8, 17]
inactive: Potency [1] > 11.4 µM | activity change, negative = inhibition [2] 0.608% | activity, negative = inhibition [3] 9.98% | Potency [4] > 46 µM | Potency [5] | Potency [6] | activity change, negative = inhibition [8] 0.567% | outcome [9]
13%: max response [8, 18]
active: Potency [7] 3.16 µM

CN1CC[C@@]2(CCCN(S(=O)(=O)c3ccccc3)C2)C1
16.3%: max response [8, 18]
inactive: Potency [1] > 11.4 µM | activity change, negative = inhibition [2] -25.8% | activity, negative = inhibition [3] 3.36% | Potency [4] > 46 µM | Potency [5] | Potency [6] | activity change, negative = inhibition [8] 5.6% | outcome [9]
6.91%: max response [8, 17]

COc1ccccc1CNc1ncncc1-c1ccccc1C
-3.12%: max response [8, 17]
active: Potency [10] 7.94 µM | Potency [14] 3.98 µM
inactive: Potency [1] > 11.4 µM | activity change, negative = inhibition [11] -19.5% | activity, negative = inhibition [3] 12.8% | Potency [12] > 46 µM | Potency [4] > 46 µM | Potency [5] | Potency [6] | Potency [13] | Potency [15] | activity change, negative = inhibition [8] 9.38% | Potency [16] | outcome [9]
5.51%: max response [8, 18]

N#Cc1ccc(CN2CCCC3(CCN(C(=O)c4ccco4)CC3)C2)cc1
-10.9%: max response [8, 18]
inactive: Potency [1] > 11.4 µM | activity change, negative = inhibition [2] -7.19% | Potency [4] > 46 µM | Potency [6] | activity change, negative = inhibition [8] -5.76% | outcome [9]
-5.31%: max response [8, 17]

COCC(=O)N1CCC2(CCN(Cc3ccccc3)CC2)CC1
2.79%: max response [8, 17]
9.37%: max response [8, 18]
inactive: Potency [1] > 11.4 µM | activity change, negative = inhibition [2] -10.9% | activity, negative = inhibition [3] -3.84% | Potency [5] | Potency [6] | activity change, negative = inhibition [8] 1.52% | outcome [9]

CC(C)CN1CCC2(CC1)CCN(C(=O)c1ccco1)CC2
1.45%: max response [8, 18]
inactive: Potency [1] > 11.4 µM | activity change, negative = inhibition [2] 10.1% | activity, negative = inhibition [3] -2.71% | Potency [4] > 46 µM | Potency [5] | Potency [6] | activity change, negative = inhibition [8] -0.991% | outcome [9]
-0.576%: max response [8, 17]

COC(=O)N1CCC2(CCCN(C(=O)Nc3cccc(C#N)c3)C2)CC1
inactive: Potency [1] > 11.4 µM | activity change, negative = inhibition [2] -0.449% | Potency [4] > 46 µM | Potency [5] | Potency [6] | Potency [13] | activity change, negative = inhibition [8] 4.6% | outcome [9]
23.7%: max response [8, 18]
16%: max response [8, 17]
